These results are taken from PubChem BioAssay (NCI).

Test in all cases: NCI-60 one-dose screen, 48 h (100 = growth as untreated, 0 = no growth, -100 = all killed)
Assay [1] relates to K-562 leukemia. Conditions: 10 µM unless noted.
The test system of assay [2] is MALME-3M melanoma. The settings on record: 10 µM unless noted.
For assay [3], the system named is MDA-MB-231 breast. The settings on record: 10 µM unless noted.
Assay [4] relates to RXF 393 renal. The settings on record: 10 µM unless noted.
Assay [5] relates to SF-268 CNS. The settings on record: 10 µM unless noted.
Assay [6] has as its system SF-295 CNS. Conditions: 10 µM unless noted.
The subject of assay [7] is SF-539 CNS. Conditions: 10 µM unless noted.
Assay [8] concerns UACC-257 melanoma. The settings on record: 10 µM unless noted.
Assay [9] deals with M14 melanoma. The settings on record: 10 µM unless noted.
The subject of assay [10] is HCT-15 colon. Conditions: 10 µM unless noted.
Assay [11] concerns HT29 colon. The settings on record: 10 µM unless noted.
In assay [12] the test system is SNB-19 CNS. Conditions: 10 µM unless noted.
Assay [13] relates to U251 CNS. The settings on record: 10 µM unless noted.
In assay [14] the test system is PC-3 prostate. The settings on record: 10 µM unless noted.
Assay [15] deals with UACC-62 melanoma. The settings on record: 10 µM unless noted.
For assay [16], the system named is LOX IMVI melanoma. The settings on record: 10 µM unless noted.
In assay [17] the test system is SK-MEL-28 melanoma. The settings on record: 10 µM.
Assay [18] concerns SK-MEL-2 melanoma. The settings on record: 10 µM unless noted.
Assay [19] has as its system SNB-75 CNS. The settings on record: 10 µM unless noted.
Assay [20] deals with SK-MEL-5 melanoma. The settings on record: 10 µM unless noted.

Compounds without any hit were thinned out: in the full panel of roughly 83,000, 20% have a hit.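 Assay: single dose, 48 h. Readout: percent growth (0 = no net growth; negative = cell death). Active: <10.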 Unmarked numbers belong to inactive results. Activity calls are given as the source filed them.

As to `CN1C(=O)N(C)C2Nn3c(s/c(=C\c4ccc(Cl)cc4Cl)c3=O)=NC21` (stereo not drawn), the growth in assay [1] is 19.5%; in assay [2], 72.5%; in assay [3], 55.9%; in [4] it was 39.7%; in assay [5], 61.1%; in assay [6], 32.4%. The growth is 36% in assay [7]; 84.5% in assay [8]; 21% in assay [9]; 43.8% in assay [10]; 37% in [11]; 64% in assay [12]. The growth is 61.4% in [13]; 38.9% in assay [14]; 47.1% in assay [15]; 58.3% in assay [16]; 62.1% in assay [17]; 89.2% in [18].

On to `CCOC(=O)c1cc2c(n1Cc1cccc(OC)c1)-c1oncc1CCC2`, for which the growth in assay [1] is 10.8%; in [2] it was -0.828% (active); in assay [3], 53.9%; in assay [4] it was 21.4%; in assay [5] it was 38.8%; in assay [6], 7.73% (active). The growth in assay [7] was 2.09% (active); in [8], 42.7%; in assay [10], 29.3%; in [11], 10%; in [19] it was 7.49% (active); in [12], 39.4%. Besides, the growth in assay [13] is 27.3%; in [14] it was 38.8%; in assay [20], 1.56% (active); in assay [15] it was 31%; in assay [16], 33.7%; in assay [17], 47.8%. Further, the growth in [18] was 36.9%.

Consider `C=C[C@@H]1CCC/C=C/[C@@H]2C[C@H](O)C[C@H]2[C@H](O)/C=C/C(=O)O1`, for which the growth is 11.4% in assay [1]; -12.5% (active) in assay [2]; -47.9% (active) in assay [3]; -5.1% (active) in assay [4]; 8.16% (active) in [5]; 14.6% in [6]. For the same compound, the growth in [7] is 30.3%; in [8], 33.5%; in assay [9], 21%; in [10] it was 11.6%; in assay [19], 33.8%; in assay [12], 33.4%. Besides, the growth in assay [13] is 25.3%; in assay [14], 30.3%; in assay [20], -90.1% (active); in [16], -63.6% (active); in assay [17], 6.18% (active); in [18] it was -1.5% (active).

Consider `CC[C@@H](C)[C@H](NC(=O)Cn1cc(CNC(=O)[C@@H](NC(=O)OCc2ccccc2)C(C)C)nn1)C(=O)O`, for which the growth in [1] is 104%; in assay [2], 105%; in assay [3], 99.4%; in assay [4], 104%; in [5], 114%; in assay [6] it was 94.1%. The growth in [7] is 105%; in assay [8], 101%; in assay [9] it was 107%; in assay [10] it was 111%; in [19], 101%; in assay [12], 106%. Also, the growth in assay [13] was 104%; in assay [14], 97.2%; in assay [20], 102%; in [15], 100%; in assay [16], 99.7%; in [17], 113%. In addition, the growth in [18] is 110%.

Consider `CC(C)Cn1c2c(c(=S)[nH]c1=O)CCC2`, for which the growth is 103% in assay [1]; 103% in assay [2]; 101% in [3]; 109% in [4]; 98.6% in [5]; 107% in assay [6]. For the same compound, the growth is 97.4% in assay [7]; 109% in assay [8]; 105% in [9]; 105% in assay [10]; 111% in assay [11]; 97.6% in assay [12]. In addition, the growth in [13] is 102%; in assay [14], 104%; in assay [15] it was 96.1%; in assay [16], 101%; in assay [17] it was 118%; in assay [18] it was 98.2%.

Take `COc1cc(CNC(=O)c2ccsc2Nc2ccnc(C(F)(F)F)c2)ccc1O`: the growth in assay [1] was 96.6%; in assay [2], 64.4%; in assay [3], 102%; in assay [4], 106%; in assay [5] it was 94.1%; in [6], 104%. Moreover, the growth was 102% in [7]; 107% in assay [8]; 99.1% in [10]; 97.8% in assay [11]; 101% in [19]; 96% in assay [12]. For the same compound, the growth in [13] was 95.4%; in assay [14], 88.1%; in assay [20] it was 98.2%; in assay [15], 102%; in assay [16], 91.7%; in assay [17], 118%. In [18], the growth is 103%.

For `CN1C(=O)N(C)C2C1NN=c1s/c(=C\c3c[nH]c4ccccc34)c(=O)n12` (stereo not drawn), the growth in assay [1] is 8.94% (active); in assay [2], 60.6%; in assay [3], 34.7%; in [4], 44.5%; in assay [5], 39.1%; in assay [6] it was 12.8%. Also, the growth is 2.32% (active) in assay [7]; 79.5% in assay [8]; 12.3% in assay [9]; 11.8% in assay [10]; 11.3% in [11]; 27.3% in [12]. The growth in assay [13] is 14.5%; in assay [14] it was 23.4%; in assay [15], 38.3%; in assay [16], 22.3%; in assay [17] it was 69.4%; in assay [18] it was 52.5%.

For the compound `O=C(Nc1nc2c(s1)CCc1c-2c(Br)n(Cc2ccccc2)c1Br)c1ccccc1`, the growth in assay [1] was 56.8%; in [2], -16.2% (active); in [3], 36.6%; in assay [4], 36.6%; in assay [5] it was 60.7%; in assay [6] it was 62.5%. Also, the growth in [7] is 18.1%; in assay [8], 64.9%; in [10] it was 81.6%; in assay [11], 51.6%; in assay [19], -10.7% (active); in assay [12], 65.7%. Further, the growth in assay [13] was 57.3%; in assay [14], 67.3%; in assay [20], 41%; in [15], 62.4%; in [16], 68.5%; in [17] it was 66%. The growth in [18] is 89.4%.
